According to a collection of fitness landscapes (doi:10.1016/j.celrep.2020.107928):
In all, about 81,000 sequences were measured (“one-hybrid fitness for binding parS DNA”: median about -0.17, highest 2% from about 0.51 on). This is one part of a sample in which the highest values are shown more often than they occur.

B1: Caulobacter ParB omega fusion; a variant is named by its letters at X, in order, B8GW30 (parent)
chain: MESVVVGEPGMSEGRRGLGRGLSALLGEVDAAPAQAPGEQLGGSREAPIEILQRNPDQPRRTFREEDLEDLSNSIREKGVLQPILVRPSPDTAGEYQIVAGERAWRAAQRAGLKTVPIMVRELDDLAVLEIGIIENVQRADLNVLEEALSYKVLMEKFERTQENIAQTIGKSXSHVANXMRLLXLPDEVQSYLVSGELTAXHARAIAAAADPVALAKQIIEGGLSVRETEALARKAPNLSAGKSKGGRPPRVKDTDTQALESDLSSVLGLDVSIDHRGSTGTLTITYATLEQLDDLCNRLTRGI

Variants of: B1
Test: one-hybrid fitness for binding parS DNA (scaled: cognate 1, non-cognate 0); higher = stronger binding
Details: with parS DNA site
Outline: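 Pre- and post-selection plasmids were Illumina-sequenced, three replicate libraries were pooled, and any variant with under 10 reads was removed. The libraries were Caulobacter ParB with four specificity codons randomised, selected in E. coli USO through a HIS3 reporter whose site is 19 bp from the promoter. Cells grew 48 hours at 37°C on M9 without histidine, with 0.1 mM IPTG and 5 mM 3-AT. Fitness is the log change in variant-to-wild-type read ratio, rescaled against cognate and non-cognate.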

one-hybrid fitness for binding parS DNA, 0.254:
RKWM

one-hybrid fitness for binding parS DNA, 0.266:
RSAF
RVRF

one-hybrid fitness for binding parS DNA, 0.301:
RQLM

one-hybrid fitness for binding parS DNA, 0.849:
RQRT

one-hybrid fitness for binding parS DNA, 0.887:
RKWC

one-hybrid fitness for binding parS DNA, 0.768:
RQDT

one-hybrid fitness for binding parS DNA, 0.318:
RQYM

one-hybrid fitness for binding parS DNA, 0.992:
RSAG
RVNG
RVLG

one-hybrid fitness for binding parS DNA, 0.86:
RQLT

one-hybrid fitness for binding parS DNA, 0.874:
RVDG

one-hybrid fitness for binding parS DNA, 0.28:
RQQF

one-hybrid fitness for binding parS DNA, 0.423:
RVLN

one-hybrid fitness for binding parS DNA, 0.234:
RVQF

one-hybrid fitness for binding parS DNA, 0.982:
RVWG

one-hybrid fitness for binding parS DNA, 0.672:
RGMS

one-hybrid fitness for binding parS DNA, 0.889:
RQNT

one-hybrid fitness for binding parS DNA, 0.895:
RQQT

one-hybrid fitness for binding parS DNA, 0.323:
RRWN

one-hybrid fitness for binding parS DNA, 0.292:
RQHH

one-hybrid fitness for binding parS DNA, 0.392:
RVRM

one-hybrid fitness for binding parS DNA, 0.759:
RHWC

one-hybrid fitness for binding parS DNA, 0.347:
RVSM

one-hybrid fitness for binding parS DNA, 0.846:
RQCT

one-hybrid fitness for binding parS DNA, 0.349:
RQRM

one-hybrid fitness for binding parS DNA, 0.739:
RRWC

one-hybrid fitness for binding parS DNA, 0.916:
RQST

one-hybrid fitness for binding parS DNA, 0.324:
RQDM
RVNM

one-hybrid fitness for binding parS DNA, 0.421:
RQDY

one-hybrid fitness for binding parS DNA, 0.892:
RQHT

one-hybrid fitness for binding parS DNA, 0.955:
RVRG

one-hybrid fitness for binding parS DNA, 1.02:
RCAG
RVYG

one-hybrid fitness for binding parS DNA, 1.03:
RVHG

one-hybrid fitness for binding parS DNA, 0.319:
RQSM

one-hybrid fitness for binding parS DNA, 0.46:
RVYN

one-hybrid fitness for binding parS DNA, 0.702:
RQWT

one-hybrid fitness for binding parS DNA, 0.847:
RQYT
RQGT

one-hybrid fitness for binding parS DNA, 0.604:
RGMG

one-hybrid fitness for binding parS DNA, 0.245:
RVLD

one-hybrid fitness for binding parS DNA, 0.543:
RGMC

one-hybrid fitness for binding parS DNA, 1.01:
RVGG

one-hybrid fitness for binding parS DNA, ≤ 0.2:
PTHK
YTPL
RQSR
RQHD
RQRK
VPNM
PYKG
NCIC
LPKF
GQSM
WYTC
RQGD
RQQR
RQNQ
RQNE
RQYK
NLLR
RPHV
WPRR
VTAC
DHDY
MGLM
DCQR
HLAT
RQCP
RQWF
RQCD
RQLR
RQWR
FMNC
QHYS
AARS
AYIV
GHTQ
WFQV
RDAG
REAG
RPAG
RPEM
VMQS
RGMN
RGMP
RGMD
RGMQ
RGMY
RGMM
PVHI
HKLN
WWDG
RNHR
DEPC
RVSR
RVWH
RVDQ
RVDK
RVNQ
RVWP
AQKQ
HTYC
VSWE
SPNG
LCPA
LGTD
MNAP
PHSE
DQES
NCWT
RCSE
MTTC
RVHQ
RVHK
RVCR
MWSG
WLTK
SYTT
YPIF
ESYW
ARYC
RVGK
RVGR
RVQR
EAAT
GLPN
PHRK
FRSF
RRWH
RIWR
RKWR
RIWQ
RHWH
RHWD
SIKI
YAQR
PSHG
PMWK
IENR
ANYG
HGQS
KWCC
NAYS

one-hybrid fitness for binding parS DNA, 0.999:
RVSG
RVQG

one-hybrid fitness for binding parS DNA, 0.936:
RIWC

one-hybrid fitness for binding parS DNA, 0.213:
RVYP

one-hybrid fitness for binding parS DNA, 0.249:
RQGH
RVCF

one-hybrid fitness for binding parS DNA, 0.972:
RVCG
